# The list is not random: actives were taken first. Their share in the collection is about 19%.
# HT1080 IDH1KD tx – HT-1080 IDH1 knockdown cell toxicity (counter line). AID 686971. HT-1080 IDH1 knockdown viability, ATP luminescence, 48 h. Potency, µM (highest dose often 46.1 µM), usual class: cytotoxic. hit rate 2% among 360,000
#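 Knockdown cells (IDH1KD HT-1080) received compounds 2 h after plating at 750 cells/well and were kept 48 h at 37 °C in 5% FBS RPMI. A CellTiter-Glo luminescence read gave % activity for curve fitting.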
# DT40 TDP1 no CPT – qHTS for Inhibitors of human tyrosyl-DNA phosphodiesterase 1 (TDP1): qHTS in cells in absence of CPT. DT40 Tdp1-/- hTDP1 cells, no CPT, ATP luminescence, 48 h. Potency, µM (titrated, usually from 46.2 µM), actives largely listed as inhibitors. hit rate 15% among 420,000; further: nearly all actives have a fitted effect of over 55% in size
#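 Growth kinetics read by CellTiter-Glo luminescence after ≥48 hr at 37 °C. Cells: DT40 Tdp1-/- stably carrying human TDP1, 400 per well, compound exposure in the absence of CPT (DMSO vehicle).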
# IL-1B inflam inh – inflammasome signaling inhibition, IL-1 beta readout; activity change, % at 57.5 µM; THP-1 LPS/ATP IL-1B secretion, AlphaLISA, 16 h; active compounds read low; hit rate 4.7% among 360,000; in the data active means activity change below about -50%; inconclusive means mostly about -30% to -49%
#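 Secreted IL-1B measured by AlphaLISA bead assay after 16 h compound exposure of THP-1 cells; compounds (final up to 57.5 uM) added 1 h before LPS (250 ng/mL) and ATP (1.25 mM) stimulation; lower signal means less secretion.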
# ELG1 repair inh – inhibitors of ELG1-dependent DNA repair in HEK293T cells. Potency, µM (doses to about 46.1 µM), actives largely listed as inhibitors. hit rate 2.3% among 330,000. HEK293T ELG1-luciferase reporter, luminescence, 16 h; DNA damage induced by 5-fluorouridine; further: nearly all actives have a fitted effect of over 55% in size
#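 Cells (2,000 per well) received 5-fluorouridine plus test compound or DMSO and were incubated 16 hr at 37 °C, 5% CO2. Luciferase activity was read by luminescence 30 min after ONE-Glo addition; signal suppression marked inhibition of damage-induced ELG1 function.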
# DT40 TDP1 CPT – growth inhibition of DT40 Tdp1-/-;hTDP1 cells with camptothecin (screen for TDP1 inhibitors); chicken DT40 Tdp1-/-;hTDP1 cells + 20 nM CPT, ATP luminescence, 48 h; Potency, µM (series often up to 46.2 µM), hits mostly inhibitors; hit rate 12% among 420,000; further: nearly all actives have a fitted effect of over 55% in size
#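 Chicken DT40 Tdp1-/- cells complemented with human TDP1, 400 cells/well, exposed to compounds plus 20 nM camptothecin for at least 48 h at 37 C; viability read as ATP content by CellTiter-Glo luminescence.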
# HT1080NT lethal – kills 2HG-producing HT-1080-NT fibrosarcoma cells. Potency, µM (titrated, usually from 46.1 µM), hits mostly cytotoxic. HT-1080-NT fibrosarcoma viability, CellTiter-Glo ATP luminescence, 48 h. hit rate 1.6% among 360,000;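 further: NT is the 2HG producing partner of a matched IDH1 knockdown line; nearly all actives have a fitted effect of over 55% in size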
#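 A 48-hour cytotoxicity screen used HT-1080-NT cells plated 2 hours before compound delivery. ATP-based CellTiter-Glo luminescence measured viability, normalized to DMSO and no-cell controls.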
# Hits are given with their value; - = inactive; ? = inconclusive; . = not tested or not shown; [ ] = dose if it differs, or a comment. Unless noted, the call rests on the fitted dose curve; in most records, active means well fitted curve in the direction sought with a large enough effect; inconclusive means small, poorly fitted or top-dose-only effect, or another doubt; inactive means no such curve, though single readings can be large; an effect the other way counts as inactive or inconclusive.
SMILES,HT1080 IDH1KD tx,DT40 TDP1 no CPT,IL-1B inflam inh,ELG1 repair inh,DT40 TDP1 CPT,HT1080NT lethal
O=C(C1CCC(CNc2nc(=S)[nH]c3ccccc23)CC1)N1CCN(c2ccc(F)cc2)CC1 (stereo not given),?,4.6µM,-72,23µM,2.6µM,?
Cn1c(=O)c2c(ncn2CC(=O)Nc2nccs2)n(C)c1=O,-,-,-,-,-,-
Cc1c(Cl)cccc1NC(=O)CCn1c(=O)c2cccn2c2ccccc21,.,16.4µM,.,.,?,.
CCOC(=O)C(NC(=O)NCc1ccccc1)(OCC)C(F)(F)F (stereo not given),-,23µM,-,-,?,-
CN(C)CCCNC(=O)/C(=C\c1ccc(-c2ccc(Br)cc2)o1)NC(=O)c1ccccc1,23µM,12µM,?,-,3.7µM,?
COc1ccc(Br)c(C(=O)Nc2nc3ccccc3[nH]2)c1,-,5.17µM,-,?,-,-
O=S(=O)(c1ccccc1)N1CCN(C(=S)NCCCN2CCOCC2)CC1,-,-,-,-,-,-
Cn1c(SCC(=O)O)nnc1-c1ccc(NC(=O)c2ccc(Cl)c(Cl)c2)cc1,-,-,-,-,-,-
CS(=O)(=O)Cc1cc(Sc2ccccc2)nc(-c2ccncc2)n1,-,-,-,-,-,-
CC1=NN(C(=O)c2ccco2)C(O)(c2ccccc2)C1 (stereo not given),-,0.92µM,-,-,1µM,-
COc1ccc(NC(=O)c2ccc(NC(=O)CN(C)CC(=O)Nc3c(C)cccc3C)cc2)cc1,-,?,-,?,?,-
CC(=O)c1cccc(NC(=O)[C@H](Cc2ccccc2)N2Cc3ccccc3C2=O)c1,.,?,.,.,-,.
NC(Cc1ccc(C(F)(F)F)cc1)c1csc(Nc2ccc(C(=O)c3ccccc3)cc2)n1 (stereo not given),?,?,-70,.,?,?
COc1ccc(CN(C)C(=O)c2cc(-c3ccccc3)nc3ccc(C)cc23)c(OC)c1,?,5.8µM,?,.,5.8µM,?
Cc1nnsc1C(=O)N/N=C/c1ccc2ccccc2c1O,3.7µM,0.82µM,-,?,1µM,4.1µM
COc1cc(C2c3[nH]c4ccccc4c3C[C@H]3C(=O)N(CCO)CC(=O)N23)cc(OC)c1OC (stereo not given in full),?,21µM,-,-,?,-
O=C(OCc1ccccc1)N1CCC2CC1c1ccc(/C=C/CCCCl)cc12 (stereo not given),?,?,-,.,?,-
Cc1ccc(CNC(=O)c2ccc(CS(=O)(=O)Cc3ccc(F)cc3)o2)cc1,.,?,.,.,-,.
COc1ccc(S(=O)(=O)Nc2ccc(Cc3ccncc3)cc2)cc1C,-,?,?,?,13µM,?
COc1ccc(N2CCN(c3nc(Nc4ccc(F)cc4)nc(OC)n3)CC2)cc1,.,.,.,-,.,.
CS(=O)(=O)N1CCc2cc(C(=O)Nc3ccc(S(N)(=O)=O)cc3)ccc21,.,-,.,.,-,.
COc1ccc2c(c1)C=C([C@@H]1C[C@H]3CN(c4ccccc4)C(=O)[C@]34CCCN14)CO2,-,21µM,-,?,?,-
COc1cccc(C(=O)NCC(=O)OCc2cc(=O)n3c(C)csc3n2)c1,.,-,.,.,-,.
CCCCCC1C(=O)CCC1CC(=O)OC (stereo not given),-,-,-,.,-,-
CCc1ccccc1NC(=O)CCCN1C(=O)CCn2nc(-c3cn(C)c4ccccc34)cc21,.,-,.,.,-,.
SMILES,HT1080 IDH1KD tx,DT40 TDP1 no CPT,IL-1B inflam inh,ELG1 repair inh,DT40 TDP1 CPT,HT1080NT lethal
C/C=C/c1ccc(OCC(=O)Nc2ccc(OC)c(OC)c2)c(OC)c1,-,23µM,-,16µM,16µM,-
O=C(NCCc1ccccc1Cl)c1sc2ncccc2c1-n1cccc1,.,?,.,.,23.1µM,.
CCc1cccc(C)c1NC(=O)CN(C)Cc1cccc(F)c1,-,16µM,-,-,?,-
O=C(COC(=O)c1c2c(nc3ccccc13)/C(=C\c1ccco1)CC2)NC1CCCC1,-,23µM,-,.,16µM,-
O=S1(=O)CC=C(CSC(=S)NC2CCS(=O)(=O)C2)C1 (stereo not given),-,?,-97.4,-,10.3µM,-
O=C(CC1C(=O)NCCN1Cc1cccc(F)c1)NCCCCCN1CCOCC1 (stereo not given),-,-,-,-,-,-
COc1ccc(N2C(=O)CSC2c2ccc([N+](=O)[O-])cc2)cc1 (stereo not given),-,-,-,-,-,-
CCC1(CC)NC(=O)N(CC(=O)OC(C)C(=O)Nc2ccc(NC(C)=O)cc2)C1=O (stereo not given),-,-,-,-,-,-
CC1(C)C(=O)N(CC(=O)Nc2ccc(Cl)cc2)c2ccccc21,.,-,.,.,-,.
Clc1ccc(CSc2ncnc3nc[nH]c23)cc1,?,23µM,-,-,?,-
Cc1ccnc(N2CCC(C(=O)Nc3ccc(Oc4ccccc4)cc3)CC2)n1,-,?,-,-,?,-
O=C(Cc1c(F)cccc1Cl)Nc1nccs1,-,-,-,-,?,-
CCCCCNC(=O)C(C1CC1)n1c(=O)c(-c2ccco2)nc2ccccc21 (stereo not given),-,13µM,-,.,15µM,-
CCOC(=O)c1cnc(SC2CC(=O)N(c3ccc(OC)c(OC)c3)C2=O)nc1N (stereo not given),-,?,-,-,20.6µM,-
CCC(C)[C@H](NC(=O)NCc1ccc(S(N)(=O)=O)cc1)C(=O)O (stereo not given in full),-,-,-,-,-,-
Cn1cc(S(=O)(=O)N2CCCCCC2)cc1C(=O)NCc1ccc(F)cc1,.,?,.,.,-,.
CC(=O)Nc1ccc(NC(=O)CN2C(=O)NC3(CCCCCCC3)C2=O)cc1,-,?,-,?,-,-
ClCCN1C2=NCCCN2c2ccccc21,-,-,-,-,-,-
O=S(=O)(NCCCc1ccccc1)c1ccccc1,-,-,-,-,-,-

# Screening data deposited in PubChem by National Center for Advancing Translational Sciences (NCATS).
